{"source": "PubChem BioAssay AID504834", "about": "(National Center for Advancing Translational Sciences (NCATS), 2011)", "note": "In all, about 320,000 compounds went through this assay and about 22,000 (6.9%) were called active. Another 27% or so got no clear call; they are omitted. This is one part of a sample in which actives are shown more often than they occur. A number with no mark means an inactive call. Calls follow the shape of the dose curve; as a rule, active = well fitted inhibition curve with a large enough effect; inconclusive = small, poorly fitted or top-dose-only effect, or another doubt; inactive = no such curve, though single readings can be large or run the other way. % is scaled to controls: 0 for no effect and ±100 for the full control effect; potency is read from the fitted curve at half-maximal effect.", "data": [{"experiment": "Primary qHTS for delayed death inhibitors of the malarial parasite plastid, 96 hour incubation", "details": "P. falciparum luciferase reporter growth; series mostly up to 28.7 µM; activity change, negative = inhibition: at the top concentration", "outline": "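Two parasite generations (96 h, 37 C, 5% CO2) of compound exposure in infected erythrocytes (0.05% parasitemia, 2% hematocrit). Luciferase-reporter P. falciparum; decreased luminescence indicates inhibited growth, aimed at apicoplast-acting delayed death.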", "units": {"activity change, negative = inhibition": "%"}, "values": [{"smiles": "CC(Sc1nn(-c2ccc(Cl)cc2)c(=S)s1)C(=O)NCC1CCCO1", "note": "(stereo not drawn)", "activity change, negative = inhibition": 4.28}, {"smiles": "COC(=O)c1c(NC(=O)c2ccccc2F)sc2c1C(C(=O)OC)CC2", "note": "(stereo not drawn)", "activity change, negative = inhibition": 1.77}, {"smiles": "O=C(Nc1ccc(N2CCCCC2)cc1)c1cc(S(=O)(=O)N2CCOCC2)ccc1F", "activity change, negative = inhibition": -9.34}, {"smiles": "CCOc1ccccc1NC(=O)CCc1nnc2ccc(NCc3ccco3)nn12", "Potency": "8.28 µM (active)"}, {"smiles": "COc1ccc(OC)c(Nc2nc(-c3ccc(O)c(O)c3)cs2)c1", "activity change, negative = inhibition": 12}, {"smiles": "C/C(=N\\NC(=O)CC(C)C)c1c(C(F)(F)F)[nH]n(-c2nc3ccccc3s2)c1=O", "activity change, negative = inhibition": 0}, {"smiles": "O=S(=O)(c1cccs1)N1CCN(Cc2ccccc2)CC1", "activity change, negative = inhibition": 3.61}, {"smiles": "Cc1ccc(-n2ncc3c(=O)[nH]cnc32)c(C)c1", "Potency": "14.7 µM (active)"}, {"smiles": "COc1cccc(CN(C)CC(=O)Nc2sc3c(c2C#N)CCC3)c1", "activity change, negative = inhibition": -16.4}, {"smiles": "Cc1cccc(C)c1N1C(=O)CN(Cc2ccccc2)C1=S", "activity change, negative = inhibition": 23}, {"smiles": "CCn1cc(CN2CCC(n3nccc3NC(=O)CCCc3ccccc3)CC2)c(C)n1", "activity change, negative = inhibition": 83.5}, {"smiles": "CC(C)(C)OC(=O)NCCCCCC(=O)N/N=C/c1coc2ccccc2c1=O", "activity change, negative = inhibition": 80.7}, {"smiles": "CC(C)(CNC(=O)c1cc(=O)[nH]c2ccccc12)N1CCOCC1", "activity change, negative = inhibition": -11.1}, {"smiles": "Cc1cc(=O)[nH]c(N/N=C/c2c(C)nn(-c3ccccc3Cl)c2Cl)n1", "Potency": "2.94 µM (active)"}, {"smiles": "CCOc1cc(N2CCOCC2)c(OCC)cc1NC(=O)COc1cccc(Cl)c1", "activity change, negative = inhibition": -4.08}, {"smiles": "COc1ccc(OCCCC(=O)OC(C)C(=O)Nc2ccccc2[N+](=O)[O-])cc1", "note": "(stereo not drawn)", "activity change, negative = inhibition": 30.3}, {"smiles": "CCOc1ccc(N(CC(=O)Nc2ccccc2F)S(=O)(=O)c2c(C)[nH]c(=O)[nH]c2=O)cc1", "activity change, negative = inhibition": 10.6}, {"smiles": "Cc1nc2nc(COc3ccccc3)[nH]n2c(=O)c1Cc1ccccc1", "activity change, negative = inhibition": 29}, {"smiles": "COc1ccc(CCN(C(=O)COc2ccccc2)c2nc(-c3ccccc3)cs2)cc1OC", "Potency": "11.7 µM (active)"}, {"smiles": "Cc1ccc(CNC(=O)CCN2C(=O)[C@@H]3Cc4ccccc4CN3C2=O)cc1", "activity change, negative = inhibition": -24.8}, {"smiles": "COc1ccc(N2C(=O)CN=C2Nc2cccc(C)c2C)cc1OC", "activity change, negative = inhibition": 25.7}, {"smiles": "S=C(NCCCc1ccccc1)Nc1ccc(Br)cc1", "activity change, negative = inhibition": 40.7}, {"smiles": "Nc1nc(SCC(=O)Nc2ccc(Cl)cc2C(F)(F)F)n[nH]1", "activity change, negative = inhibition": 14.2}, {"smiles": "CSCCC(NC(=O)c1ccccc1)C(=O)N1CCN(Cc2ccc(Cl)cc2)CC1", "note": "(stereo not drawn)", "Potency": "1.65 µM (active)"}, {"smiles": "COc1ccc(OC)c(C(=O)NC(CC(N)=O)c2ccc(N3CCC(N4CCCCC4)CC3)c([N+](=O)[O-])c2)c1", "note": "(stereo not drawn)", "activity change, negative = inhibition": 51.1}, {"smiles": "COc1ccc(Cl)cc1C(=O)OCC(=O)NCc1cccs1", "activity change, negative = inhibition": -13.3}, {"smiles": "CC(C)c1nnc(NC(=O)C2CC(=O)N(CCc3ccc(F)cc3)C2)s1", "note": "(stereo not drawn)", "activity change, negative = inhibition": 19.1}, {"smiles": "CC(C)(O)C#Cc1ccc(CN2CCC(CO)(CCc3ccccc3)CC2)cc1", "activity change, negative = inhibition": 35.2}]}]}
